Measured values from the supplement of paper PMC11732987, “Enantioselective OTUD7B fragment discovery through chemoproteomics screening and high-throughput optimisation” (Communications Chemistry, 2025).

Tests used:
Assay in all cases: log2 ratio of Biotin-Ahx-Ub-VS probe labelling (fragment/DMSO); higher = less target engagement (more negative = stronger competition), active = hit call of the paper (q ≤ 0.05, log2 ratio ≤ -1)
Conditions in all cases: compound concentration: 200 uM; treatment time: 3 h
[1] = target: T1, OTUD6B (UniProt Q8N6M0)
T1 sequence (whole entry): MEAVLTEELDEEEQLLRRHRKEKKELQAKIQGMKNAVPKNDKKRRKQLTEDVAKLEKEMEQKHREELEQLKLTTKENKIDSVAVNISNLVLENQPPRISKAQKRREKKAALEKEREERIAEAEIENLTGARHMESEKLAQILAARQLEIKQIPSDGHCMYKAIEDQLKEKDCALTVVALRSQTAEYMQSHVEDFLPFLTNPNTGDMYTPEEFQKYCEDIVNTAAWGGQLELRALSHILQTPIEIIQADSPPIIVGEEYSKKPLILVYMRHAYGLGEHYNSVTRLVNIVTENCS
Procedure, shortened: (§1)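 Fragment (200 µM) or vehicle was incubated for 3 h with triplicate HEK293T lysate samples of 495 µg, which were then treated with Biotin-Ahx-Ub-VS at 0.5 µM final for 1 h. Labelled DUBs were enriched on NeutrAvidin, digested with LysC and trypsin, and analysed by diaPASEF LC-MS/MS. Values are average log2 fragment/vehicle ratios from an unpaired t-test on global-median-normalised Spectronaut label-free quantities, using proteins with ≥2 unique peptides.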

[2] = target: T2, OTUD7B (UniProt Q6GQQ9)
T2 sequence (whole entry): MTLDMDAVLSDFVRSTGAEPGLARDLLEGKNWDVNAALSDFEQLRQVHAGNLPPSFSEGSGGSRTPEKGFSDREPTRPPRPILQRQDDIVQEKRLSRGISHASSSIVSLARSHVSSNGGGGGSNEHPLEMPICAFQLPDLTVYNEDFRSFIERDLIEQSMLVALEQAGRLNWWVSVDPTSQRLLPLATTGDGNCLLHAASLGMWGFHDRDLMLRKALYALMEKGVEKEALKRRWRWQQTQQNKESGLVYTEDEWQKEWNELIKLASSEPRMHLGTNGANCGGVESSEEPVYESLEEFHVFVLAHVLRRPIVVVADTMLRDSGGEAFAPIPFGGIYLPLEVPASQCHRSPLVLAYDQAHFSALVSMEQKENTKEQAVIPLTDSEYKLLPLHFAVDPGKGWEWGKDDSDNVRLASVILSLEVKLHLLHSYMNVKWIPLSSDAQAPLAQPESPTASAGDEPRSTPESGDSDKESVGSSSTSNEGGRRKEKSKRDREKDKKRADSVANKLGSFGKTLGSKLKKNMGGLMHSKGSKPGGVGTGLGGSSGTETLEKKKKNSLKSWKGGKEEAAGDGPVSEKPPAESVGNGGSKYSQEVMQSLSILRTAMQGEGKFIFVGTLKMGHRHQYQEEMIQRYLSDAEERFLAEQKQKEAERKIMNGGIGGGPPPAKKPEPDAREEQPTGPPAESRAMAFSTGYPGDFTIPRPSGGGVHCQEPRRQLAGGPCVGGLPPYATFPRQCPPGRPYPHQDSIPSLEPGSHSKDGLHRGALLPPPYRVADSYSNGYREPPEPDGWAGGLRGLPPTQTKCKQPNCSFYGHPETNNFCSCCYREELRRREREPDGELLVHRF
Procedure, shortened: as §1

[3] = target: PRPF8 (UniProt Q6P2Q9)
Procedure, shortened: as §1

[4] = target: T3, PSMD7 (UniProt P51665)
T3 sequence (whole entry): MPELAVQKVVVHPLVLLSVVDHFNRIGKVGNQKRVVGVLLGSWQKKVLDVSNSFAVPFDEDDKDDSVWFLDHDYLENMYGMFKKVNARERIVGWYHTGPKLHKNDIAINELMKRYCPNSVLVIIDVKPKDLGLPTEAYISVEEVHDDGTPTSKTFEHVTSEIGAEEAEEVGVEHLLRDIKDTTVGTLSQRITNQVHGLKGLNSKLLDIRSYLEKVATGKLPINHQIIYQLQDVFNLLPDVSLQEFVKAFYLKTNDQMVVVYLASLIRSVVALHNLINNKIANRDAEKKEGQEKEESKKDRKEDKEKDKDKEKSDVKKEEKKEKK
Procedure, shortened: as §1

[5] = target: UCHL1 (UniProt P09936)
Sequence of UCHL1 (P09936 whole entry, looked up): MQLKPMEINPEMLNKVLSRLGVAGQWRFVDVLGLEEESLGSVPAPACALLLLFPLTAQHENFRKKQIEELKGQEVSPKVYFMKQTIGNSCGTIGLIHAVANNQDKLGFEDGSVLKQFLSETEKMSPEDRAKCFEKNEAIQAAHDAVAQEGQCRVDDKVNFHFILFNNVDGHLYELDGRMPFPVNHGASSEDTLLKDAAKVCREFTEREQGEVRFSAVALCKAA
Procedure, shortened: as §1

[6] = target: T4, UCHL3 (UniProt P15374)
T4 sequence (whole entry): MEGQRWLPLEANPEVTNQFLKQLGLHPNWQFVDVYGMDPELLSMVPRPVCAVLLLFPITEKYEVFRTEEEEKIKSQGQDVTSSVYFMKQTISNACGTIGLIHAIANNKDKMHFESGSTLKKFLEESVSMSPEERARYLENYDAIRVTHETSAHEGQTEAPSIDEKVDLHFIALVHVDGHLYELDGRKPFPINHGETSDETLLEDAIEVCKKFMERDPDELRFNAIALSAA
Procedure, shortened: as §1

[7] = target: T5, UCHL5 (UniProt Q9Y5K5)
T5 sequence (whole entry): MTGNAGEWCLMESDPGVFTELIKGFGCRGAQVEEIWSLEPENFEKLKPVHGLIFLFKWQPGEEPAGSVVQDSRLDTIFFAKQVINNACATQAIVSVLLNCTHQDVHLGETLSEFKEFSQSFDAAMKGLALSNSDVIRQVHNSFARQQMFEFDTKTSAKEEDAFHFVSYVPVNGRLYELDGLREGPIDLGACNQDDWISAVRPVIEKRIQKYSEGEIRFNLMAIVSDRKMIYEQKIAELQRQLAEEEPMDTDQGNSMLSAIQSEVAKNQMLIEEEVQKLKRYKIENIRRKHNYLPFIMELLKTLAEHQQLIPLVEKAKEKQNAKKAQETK
Procedure, shortened: as §1

[8] = target: USP10 (UniProt Q14694)
Sequence of USP10 (Q14694 whole entry): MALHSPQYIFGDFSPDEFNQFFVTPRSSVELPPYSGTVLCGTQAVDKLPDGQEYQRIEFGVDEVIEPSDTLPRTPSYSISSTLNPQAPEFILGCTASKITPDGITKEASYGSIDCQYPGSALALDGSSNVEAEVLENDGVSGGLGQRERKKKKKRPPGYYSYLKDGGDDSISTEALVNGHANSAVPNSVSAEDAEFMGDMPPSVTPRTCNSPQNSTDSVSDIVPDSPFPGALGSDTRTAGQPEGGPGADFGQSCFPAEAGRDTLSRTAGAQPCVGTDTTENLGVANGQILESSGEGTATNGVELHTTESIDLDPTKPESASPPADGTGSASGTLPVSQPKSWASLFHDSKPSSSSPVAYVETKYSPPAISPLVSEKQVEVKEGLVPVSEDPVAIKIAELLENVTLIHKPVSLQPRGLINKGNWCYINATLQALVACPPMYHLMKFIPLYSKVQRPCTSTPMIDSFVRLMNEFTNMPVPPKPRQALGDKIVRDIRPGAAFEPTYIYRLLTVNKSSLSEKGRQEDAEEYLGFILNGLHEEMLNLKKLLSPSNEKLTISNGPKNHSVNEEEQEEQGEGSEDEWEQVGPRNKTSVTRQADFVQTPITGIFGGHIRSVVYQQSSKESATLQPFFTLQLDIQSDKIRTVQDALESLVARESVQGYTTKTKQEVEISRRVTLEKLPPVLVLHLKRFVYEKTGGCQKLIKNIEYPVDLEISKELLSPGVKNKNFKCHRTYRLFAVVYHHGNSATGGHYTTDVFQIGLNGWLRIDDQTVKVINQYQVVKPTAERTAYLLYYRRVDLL
Procedure, shortened: as §1

[9] = target: T6, USP15 (UniProt Q9Y4E8)
T6 sequence (whole entry): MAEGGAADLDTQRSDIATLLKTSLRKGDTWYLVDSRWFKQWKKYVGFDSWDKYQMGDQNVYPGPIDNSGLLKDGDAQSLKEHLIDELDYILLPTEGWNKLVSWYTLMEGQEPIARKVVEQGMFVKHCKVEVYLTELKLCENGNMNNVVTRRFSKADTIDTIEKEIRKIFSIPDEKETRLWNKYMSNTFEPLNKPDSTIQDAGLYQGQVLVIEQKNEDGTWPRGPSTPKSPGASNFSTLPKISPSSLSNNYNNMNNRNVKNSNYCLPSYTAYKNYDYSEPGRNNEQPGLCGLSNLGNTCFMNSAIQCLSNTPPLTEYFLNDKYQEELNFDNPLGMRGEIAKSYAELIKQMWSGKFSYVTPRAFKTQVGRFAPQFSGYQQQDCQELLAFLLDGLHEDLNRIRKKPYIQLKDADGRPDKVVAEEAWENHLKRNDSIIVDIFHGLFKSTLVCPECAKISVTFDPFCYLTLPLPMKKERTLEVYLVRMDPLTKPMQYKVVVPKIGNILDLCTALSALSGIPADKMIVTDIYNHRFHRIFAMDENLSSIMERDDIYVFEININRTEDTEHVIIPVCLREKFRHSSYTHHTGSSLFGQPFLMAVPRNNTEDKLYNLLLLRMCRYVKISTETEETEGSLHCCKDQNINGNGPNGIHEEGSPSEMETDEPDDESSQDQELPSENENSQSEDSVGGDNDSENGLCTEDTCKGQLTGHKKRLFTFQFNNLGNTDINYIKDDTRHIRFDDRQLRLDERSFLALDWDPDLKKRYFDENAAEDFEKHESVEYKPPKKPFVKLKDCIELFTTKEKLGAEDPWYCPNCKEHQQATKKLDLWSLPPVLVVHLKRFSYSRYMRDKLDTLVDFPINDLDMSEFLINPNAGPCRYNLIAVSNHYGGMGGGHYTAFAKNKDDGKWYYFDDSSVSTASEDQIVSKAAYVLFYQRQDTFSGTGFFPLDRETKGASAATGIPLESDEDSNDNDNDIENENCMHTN
Procedure, shortened: as §1

[10] = target: USP16 (UniProt Q9Y5T5)
Sequence of USP16 (Q9Y5T5 whole entry, looked up): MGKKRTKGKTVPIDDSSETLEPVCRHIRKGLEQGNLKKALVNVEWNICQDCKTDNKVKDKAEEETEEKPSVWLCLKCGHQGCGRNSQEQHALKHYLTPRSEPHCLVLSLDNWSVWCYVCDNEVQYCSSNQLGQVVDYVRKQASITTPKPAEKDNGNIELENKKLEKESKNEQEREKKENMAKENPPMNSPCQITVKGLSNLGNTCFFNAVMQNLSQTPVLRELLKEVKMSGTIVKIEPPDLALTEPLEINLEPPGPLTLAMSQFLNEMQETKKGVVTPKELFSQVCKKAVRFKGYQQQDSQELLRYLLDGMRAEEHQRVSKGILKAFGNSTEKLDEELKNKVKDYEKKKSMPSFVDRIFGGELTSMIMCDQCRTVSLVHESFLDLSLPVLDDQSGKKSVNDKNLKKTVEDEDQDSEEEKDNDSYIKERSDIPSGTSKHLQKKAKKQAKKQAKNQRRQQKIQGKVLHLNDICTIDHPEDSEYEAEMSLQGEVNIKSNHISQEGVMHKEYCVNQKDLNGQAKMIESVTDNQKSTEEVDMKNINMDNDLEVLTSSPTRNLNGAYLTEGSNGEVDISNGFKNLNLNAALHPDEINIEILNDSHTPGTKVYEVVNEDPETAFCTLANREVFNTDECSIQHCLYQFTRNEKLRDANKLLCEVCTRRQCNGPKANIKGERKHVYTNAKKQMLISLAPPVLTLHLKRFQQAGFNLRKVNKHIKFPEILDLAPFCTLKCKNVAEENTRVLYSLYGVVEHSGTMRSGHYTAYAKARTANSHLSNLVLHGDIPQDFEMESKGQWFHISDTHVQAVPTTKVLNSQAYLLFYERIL
Procedure, shortened: as §1

Measured: log2 ratio of Biotin-Ahx-Ub-VS probe labelling

O=C(CCl)N1CCCC1c1ccsc1 (stereo not given)
active: [5] -1.81
inactive: [1] -0.452 | [2] -0.521 | [3] 0.0505 | [4] -0.39 | [6] -0.121 | [7] -0.228 | [8] -0.161 | [9] -0.548 | [10] -0.254
